Measurements taken from the supplement of paper PMC7156485.
± gives the standard deviation of the averaged measurements.

What was measured:
Settings in all cases: concentration: 10 µM; 24 h
HCC1569 [1] = assay: cell number relative to DMSO (% of DMSO); higher = more cells (less growth inhibition / toxicity)
Summary of the method: (§1)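 Six fields per well were imaged at ×10 after the cells were fixed in 3.7% formaldehyde and stained with a rabbit anti-H1.0 antibody, an AlexaFluor 647 secondary and DAPI. The HCC1569 and TDF cells had been plated at 800 per well in 384-well plates (RPMI, 10% FBS) and treated in triplicate with compounds at 10 µM for 24 h at 37 °C. The values are the median of replicates of H1.0 nuclear intensity or cell number, as percent of the plate control. Smoothing for positional effects was applied to HCC1569 data.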

TDF [2] = assay: as above
Summary of the method: as §1

TDF [3] = assay: H1.0 immunofluorescence intensity relative to DMSO (% of DMSO); higher = stronger H1.0 induction, active = 120 or more
Summary of the method: as §1

HCC1569 [4] = assay: H1.0 immunofluorescence intensity relative to DMSO (% of DMSO); higher = stronger H1.0 induction, active = 140 or more
Summary of the method: as §1
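Wherever H1.0 immunofluorescence intensity relative to DMSO is given: TDF is a line of transformed human dermal fibroblasts of mesenchymal origin.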
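Wherever cell number relative to DMSO is given: TDF denotes transformed human dermal fibroblasts of mesenchymal origin.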

Compound	cell number (HCC1569 [1])	cell number (TDF [2])	H1.0 immunofluorescence intensity (TDF [3])	H1.0 immunofluorescence intensity (HCC1569 [4])
C=CC(=O)c1ccc2ccccc2c1	99.7	92	103 (inactive)	113 (inactive)
Clc1ccccc1C(c1ccccc1)(c1ccccc1)n1ccnc1 [Clotrimazole]	75.1	69.1	104 (inactive)	108 (inactive)
CC(C)OC(=O)CCCC=CCC1C(O)CC(O)C1CCC(O)CCc1ccccc1 (stereo unspecified) [Latanoprost]	103	108	86.7 (inactive)	105 (inactive)
COc1ccc(Nc2nc(N)nc(CN3CCCCC3)n2)cc1	102	90.5	96.9 (inactive)	94.5 (inactive)
CC(=O)OC1C(=O)C2(C)C(O)CC3OCC3(OC(C)=O)C2C(OC(=O)c2ccccc2)C2(O)CC(OC(=O)C(O)C(NC(=O)c3ccccc3)c3ccccc3)C(C)=C1C2(C)C (stereo unspecified) [Taxol]	60.2 ± 4.1	10.1 ± 1.7	174 (active)	132 (inactive)
CN(C)CCCn1cc(C2=C(c3c[nH]c4ccccc34)C(=O)NC2=O)c2ccccc21 [Bisindolylmaleimide I]	85.8	80.3	111 (inactive)	131 (inactive)
C1COC(NC(C2CC2)C2CC2)=N1.O=P(O)(O)O [Rilmenidine phosphate]	101	110	88.5 (inactive)	103 (inactive)
O=C(CCCCCCC(=O)Nc1ccccc1)NO	101	95.7	121 (active)	100 (inactive)
Cc1[nH]ccc2c1[nH]c1cc(=O)ccc12.Cl.O.O	94	94.7	97.1 (inactive)	94.2 (inactive)
